# Test results from PubChem BioAssay (NCATS).
# Some of the results follow. Results filed as inconclusive are left out. Values without a mark were called inactive. Activity calls are given as the source filed them. Calls follow the shape of the dose curve; as a rule, active = well fitted inhibition curve with a large enough effect; inconclusive = small, poorly fitted or top-dose-only effect, or effect the other way; inactive = no such curve, though single readings can be large or run the other way.
# Test: qHTS Assay for Inhibitors of Fructose-1,6-bisphosphate Aldolase from Giardia Lamblia: Giardia lamblia growth inhibition (AID 2785);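 also: trophozoites exposed to compound for 48 h at 37 °C; nearly all actives have a fitted effect of over 70% in size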
# Conditions: Giardia lamblia trophozoite growth inhibition; series mostly up to 57.5 µM; activity change, negative = inhibition: at the top concentration
# Excerpt: NIH Chemical Genomics Center [NCGC]
# NIH Molecular Libraries Probe Production centers Network [MLPCN]
# Assay Provider: Osnat Herzberg, University of Maryland
# The objective of this project is to obtain compounds that inhibit Giardia lamblia growth. G. lamblia is a human pathogen which afflicts impoverished nations; it is the most common cause of outbreaks of diarrhea in the United States. During the course of our study of potential drug targets in Giardia, we have identified the Class II (Zn2+ functions in electrophilic catalysis) fructose-1,6-bisphosphate aldolase (FBPA) as an excellent candidate for drug targeting. FBPA is a key glycolytic pathway enzyme, essential for G. lamblia survival. The human FBPA belongs to the Class I aldolases, which have a different substrate binding site structure and a radically different catalytic mechanism (employing a lysine-Schiff base intermediate). Therefore, affinity-based or mechanism-based inhibitors of the Giardia FBPA are expected not to interfere with the catalytic function of the human FBPA.
# A glyceraldehyde-3-phosphate dehydrogenase/triose phosphate isomerase/NAD/arsenate coupled assay was adapted to the 1536-well HTP format for use in the primary screen. This was done by coupling it to a diaphorase/resazurin/resorufin reaction that can be monitored by fluorescence (excitation, 544 nm; emission, 590 nm). Compounds identified in this screen will be further evaluated by coupling the glycerol-3-phosphate/triose phosphate isomerase/NADH assay to a phenazine methosulfate/tetranitroblue tetrazolium color reaction. False positives due to the dehydrogenases and diaphorase inhibition will be eliminated, and selectivity assay will triage inhibitors of mammalian triose phosphate isomerase and the Class I FBPA. G. lamblia FBPA inhibitors identified by the in vitro analyses will be examined for growth inhibition of Giardia trophozoites, and for cytotoxicity in human cells.
# This assay addresses whether hits in the primary screen can inhibit growth of giardia lamblia trophozoites.
# Trophozoites of the G. lamblia isolate WB (33) were grown at pH 7.0 in modified TYI-S-33 medium. Detachment of trophozoites for preparation of inocula was achieved by chilling the cultures on ice for 20 min.
# 2uL/well media was dispensed per well into 1536-well white solid-bottom plates using a Multidrop Combi dispenser (Thermo Scientific). Subsequently, 23 nL/well compound solutions or DMSO controls were dispensed to the assay plates containing media via a pintool workstation (Kalypsys, San Diego) to avoid the potential contamination to the compound source plates. Unless otherwise noted, Giardia trophozoids suspended in media were dispensed as 100 cells/well in 4uL volumes. The plates were covered with plastic low-evaporation lids, individually sealed in Type A Bio-Bags and incubated at 37C for 48 hours. Following incubation, 4uL/well of ATPlite reagent was dispensed with a Multidrop Combi dispenser. The assay plates were briefly centrifuged at 1000 RPM and luminescence signal was detected on a ViewLux plate reader (PerkinElmer) after 20 min incubation at room temperature.
# Keywords: Fructose-bisphosphate aldolase, FBPA , Giardia lamblia , Giardia, HTS, Inhibitors
# % is scaled to controls: 0 for no effect and ±100 for the full control effect; potency is read from the fitted curve at half-maximal effect.
SMILES,"activity change, negative = inhibition",Potency
Cc1cc(C)c2c(=O)[nH]c(SCC(=O)Nc3ccc(Br)cc3)nc2n1,-5.41%,
Cn1c(=O)[nH]c(=O)c2c1[nH]c(=S)n2Cc1ccccc1,4.88% [at 10.4 µM],
Cc1cc(C)nc(N/N=C/c2ccc([N+](=O)[O-])o2)n1,,3.16 µM (active)
CN(C)CCOc1ccc(Cl)cc1C(C)(C)C,-6.56% [at 10.4 µM],
COc1ccc(OC)c(Nc2nc(-c3ccc(O)c(O)c3)cs2)c1,-10.8% [at 10.4 µM],
Cc1cc(C)n(-c2ccc(Cl)c(C(=O)O)n2)n1,26.5%,
COc1ccc(N=Nc2c(-c3ccc(OC)cc3)[nH]oc2=O)cc1,-15.5%,
CCN(CC(=O)NC(=O)NCc1ccccc1)Cc1nc2ccccc2c(=O)[nH]1,-29.8%,
O=C(CN1C(=O)COc2ccccc21)Nc1ccc(F)cc1,-19.4% [at 38.3 µM],
CN1CCCc2cc(C#N)c(=O)[nH]c21,27.9%,
COc1ccccc1CN1CCN(Cc2cc(OC)c(OC)cc2OC)CC1,59.3%,
COc1ccc(Cl)cc1C(=O)NNC(=O)c1nc2nc(C)cc(C)n2n1,-17.9%,
O=[N+]([O-])c1cc([N+](=O)[O-])c2cccnc2c1O,25.3%,
Cc1nc2ccc(NC(=S)N3CCC(C)CC3)cc2nc1C,-1.02%,
Cc1ccc(OCCCCc2c(C)n[nH]c2C)cc1,7.15% [at 10.4 µM],
CN1CCN(CCCCOc2ccccc2-c2ccccc2)CC1,45.3%,
O=C(Nc1nnc(-c2ccco2)o1)c1ccc(S(=O)(=O)N2CCOCC2)cc1,7.93% [at 10.4 µM],
CSc1n[nH]c(=S)n1N,10.6%,
CC(=O)NC1CCN(CC(=O)Nc2nccs2)CC1,-10.3% [at 10.4 µM],
COCCN(C(=S)Nc1ccccc1OC)C1CCN(C(C)C)CC1,9.74%,

SMILES,"activity change, negative = inhibition",Potency
O=C(NC(=S)Nc1ncccn1)c1ccccc1Br,-26.3% [at 38.3 µM],
Cc1nc(N2CCOCC2)sc1C(=O)NN,13.6%,
CCN(CC(=O)Nc1ccc(S(=O)(=O)N2CCCC2)cc1)CC(=O)Nc1cccc(OC)c1,-24.9%,
C=CCc1cc(C)ccc1OCCCn1ccnc1,5.83% [at 10.4 µM],
COC(=O)CC1=NN(c2nc(C)cc(C)n2)C(=O)C1,4.58% [at 38.3 µM],
COc1cc(CN2CCN(Cc3ccc(C)cc3)CC2)c([N+](=O)[O-])cc1OC,-29.9%,
C=C(C)CNC(=S)N/N=C/c1ccccc1OCC(=O)O,-11.7%,
O=S(=O)(c1ccc(NC(=S)NN=C(C2CC2)C2CC2)cc1)N1CCOCC1,-9.73% [at 10.4 µM],
Cc1cccc(-c2nnc(SCC(=O)O)n2Cc2ccccc2)c1,6.79% [at 10.4 µM],
Cc1cccc(C)c1OCCN1CCOCC1,14.9% [at 10.4 µM],
CNC(=S)N/N=C/c1ccc(N2CCOCC2)s1,-8.92% [at 10.4 µM],
Cc1cnc(NC(=O)c2ccccn2)s1,-23.9% [at 10.4 µM],
Cc1csc(NC(=O)CN2CCCCCC2)n1,1.38% [at 10.4 µM],
COc1ccc(C(=O)NC(=S)N2CCCCC2c2cccnc2)cc1OC (stereo not given),-19.9%,
O=C1CCCN1CCCNC(=S)Nc1ccc(F)c(Cl)c1,-14.2%,
O=C(Nc1ccccc1Cl)O/N=C(/c1ccccc1)c1ccccn1,,22.4 µM (active)
COc1ccc(CN2CCN(Cc3ccc(OC)c(OC)c3OC)CC2)cc1,6.68% [at 10.4 µM],
CN1C(=O)/C(=C\c2ccc(-c3ccccc3)o2)SC1=S,-13.3% [at 38.3 µM],
CC(C)(c1ccccc1)c1ccc(OCCN2CCCC2)cc1,-13.4%,
Clc1cccc(CN2COc3c(cc(Cl)c4cccnc34)C2)c1,-13.7%,
